NPC1 promoter act: NPC1 promoter activation; hit rate 2.4% among 320,000; Huh7 NPC1 promoter luciferase reporter, 24 h; Potency, µM (top dose mostly 9.22 µM), for the others: at the highest dose activation, usual class: activators; AID 485313; also: % of control where 0% means no effect; nearly all actives have a fitted effect of over 60% in size
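Huh7 reporter cells (NPC1 promoter driving luciferase) are dosed with compound for 24 h at 37 °C, 5% CO2; luciferase detection reagent is then added and luminescence measured after 10 min at ambient temperature.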
ELG1 genotox: genotoxicity induction in ELG1-luciferase HEK293T cells. HEK293T ELG1-luciferase reporter, luminescence, 16 h. Potency, µM (series often up to 46 µM), inactives show top-dose activity change, positive = activation, actives largely listed as activators. AID 504466. hit rate 1.3% among 330,000; also: % of control where 0% means no effect; nearly all actives have a fitted effect of over 60% in size
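HEK293T cells expressing luciferase-tagged ELG1 were treated with compound or DMSO for 16 hr at 37°C. Luciferase activity was then read after 30 min with ONE-Glo at room temperature; rising signal flags genetic stress.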
SMN2 splice enh: increases expression of the SMN2 splice variant; HEK293 SMN2-luciferase splicing reporter, luminescence, 30-36 h; hit rate 2.8% among 210,000; AID 1458; Potency, µM (highest dose often 46.1 µM), without a hit: at the highest dose activity change, positive = activation, actives largely listed as activators; also: % of control where 0% means no effect; nearly all actives have a fitted effect of over 55% in size
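qHTS luciferase splicing reporter: luminescence rises when SMN2 exon 7 is included in transfected HEK293 cells. Compound exposure lasted 30-36 h at 37C, with 4.5 mM final sodium butyrate as control, followed by a ONE-Glo read.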
Rab9 prom act: Rab9 promoter activation; hit rate 2.8% among 320,000; Potency, µM (series often up to 9.22 µM), for the others: at the highest dose activation, negative = inhibition, actives largely listed as activators; AID 485297; Huh7 Rab9 promoter-luciferase reporter, luminescence, 24 h; also: % of control where 0% means no effect; nearly all actives have a fitted effect of over 60% in size
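Cells were plated at 1500 per well in reduced-serum medium with 10% FBS and left 2 h. Compound in DMSO was then added for 24 h at 37 °C. Reporter signal was read by luminescence after 10 min with luciferase detection reagent.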
FLuc modulator: counter-screen for miR-21 project: firefly luciferase inhibitors or activators; purified FLuc, Km substrates, luminescence inhibition; P08659; hit rate 6.9% among 360,000; Potency, µM (series often up to 57.5 µM), inactives show at the highest dose activity change, negative = inhibition, most hits filed as inhibitors;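 also: plate controls were vehicle for no effect and reference inhibitor for full effect; nearly all actives have a fitted effect of over 55% in size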
Target sequence (P08659 whole entry, looked up): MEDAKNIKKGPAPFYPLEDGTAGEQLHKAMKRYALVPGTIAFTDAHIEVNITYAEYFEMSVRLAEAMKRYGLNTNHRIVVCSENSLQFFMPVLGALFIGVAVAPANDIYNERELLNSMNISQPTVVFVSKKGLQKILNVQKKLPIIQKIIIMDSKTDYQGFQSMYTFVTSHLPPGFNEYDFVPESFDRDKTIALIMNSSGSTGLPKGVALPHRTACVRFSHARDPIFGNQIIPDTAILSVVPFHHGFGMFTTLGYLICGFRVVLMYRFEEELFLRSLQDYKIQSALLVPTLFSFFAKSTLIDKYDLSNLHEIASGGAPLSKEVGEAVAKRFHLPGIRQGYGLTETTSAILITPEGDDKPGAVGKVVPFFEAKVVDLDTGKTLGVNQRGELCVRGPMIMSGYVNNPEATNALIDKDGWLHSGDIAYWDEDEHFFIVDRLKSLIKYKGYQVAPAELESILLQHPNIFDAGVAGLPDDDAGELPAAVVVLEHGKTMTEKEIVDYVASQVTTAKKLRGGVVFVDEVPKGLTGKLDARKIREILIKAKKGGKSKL
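Purified P. pyralis luciferase (10nM final) with 10uM D-luciferin and 10uM ATP (Km levels) in 50mM Tris acetate pH 7.5, 10mM Mg acetate, 0.01% Tween-20, 0.05% BSA; qHTS 6-point titration, ~60 µM downward; luminescence read.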
Active calls of the source: *. Only some compounds are listed: those with a hit (about 7.5% of all), similar ones and a draw of the others. Calls follow the shape of the dose curve; as a rule, active = well fitted curve in the direction sought with a large enough effect; inconclusive = small, poorly fitted or top-dose-only effect, or another doubt; inactive = no such curve, though single readings can be large; an effect the other way counts as inactive or inconclusive. Potency is read from the fitted curve at half-maximal effect.

COc1cccc(-c2noc(C3CCCN(C(=O)c4ccc(F)cc4F)C3)n2)c1 (configuration not stated) was read as NPC1 promoter act 1%, ELG1 genotox -2%, Rab9 prom act 0% and FLuc modulator -5%.
`COc1ccc(C(=O)Nc2nnc(C(F)(F)F)s2)cc1` gave NPC1 promoter act 1.8µM*, ELG1 genotox inconclusive, SMN2 splice enh 5µM*, Rab9 prom act 2.5µM* and FLuc modulator 5.4µM*.
`O=C(CCl)Nc1cn(-c2ccccc2)nc1-c1ccc(F)cc1` gave NPC1 promoter act -13%, ELG1 genotox -4%, SMN2 splice enh -25%, Rab9 prom act -3% and FLuc modulator -15%.
For O=C(COC(=O)/C=C/c1ccccc1)NCCC1=CCCCC1 the results were NPC1 promoter act -2%, ELG1 genotox 5%, SMN2 splice enh -7%, Rab9 prom act 0% and FLuc modulator 5%.
O=C(NCCc1ccc2c(c1)OCCO2)c1ccccc1F was read as NPC1 promoter act inconclusive, ELG1 genotox 16%, SMN2 splice enh -9%, Rab9 prom act 29% and FLuc modulator inconclusive.
For Cc1ccc(-c2nc3cc(C(C)C)ccc3o2)cc1NC(=O)c1cc([N+](=O)[O-])ccc1N1CCOCC1 the results were SMN2 splice enh -46% and FLuc modulator 1.3µM*.
`Cc1ccc2nc(-c3ccccn3)oc2c1` gave NPC1 promoter act 1.6µM*, ELG1 genotox inconclusive, SMN2 splice enh 7.1µM*, Rab9 prom act 0.63µM* and FLuc modulator 1.9µM*.
For CC(/C=C/c1ccccc1F)=N\NC(=O)c1ccccc1 the results were NPC1 promoter act inconclusive, ELG1 genotox inconclusive, SMN2 splice enh 16µM*, Rab9 prom act 3.2µM* and FLuc modulator 17µM*.
Screening C/C(C/C(C)=C1/SC(=S)NC1=O)=C1\SC(=S)NC1=O returned NPC1 promoter act -4%, ELG1 genotox 0%, SMN2 splice enh 1%, Rab9 prom act 0% and FLuc modulator 27µM*.
Clc1ccc(CSc2nnc(-c3ccncc3)s2)cc1 was read as NPC1 promoter act -3%, ELG1 genotox 1%, Rab9 prom act -2% and FLuc modulator -1%.
For O=C(Nc1ccccc1F)c1ccc(CSc2ccccc2)o1 the results were NPC1 promoter act 15%, ELG1 genotox inconclusive, SMN2 splice enh 19%, Rab9 prom act 17% and FLuc modulator 17µM*.
COc1cccc2nc3cc(C)c(C)cc3nc12 was read as NPC1 promoter act 0.89µM*, ELG1 genotox 1.5µM*, Rab9 prom act 0.89µM* and FLuc modulator 0.76µM*.
Screening COc1cccc(C(=O)NNC(=O)C(=O)Nc2ccc(C)cc2)c1 returned NPC1 promoter act -2%, ELG1 genotox 4%, Rab9 prom act 4% and FLuc modulator -18%.
For COc1cc([N+](=O)[O-])ccc1NC(=O)CCCOc1ccccc1 the results were NPC1 promoter act 1%, ELG1 genotox 1%, SMN2 splice enh 6%, Rab9 prom act 1% and FLuc modulator -1%.
CCCCCC/C(C)=C1/SC(=S)NC1=O was read as NPC1 promoter act -3%, ELG1 genotox -8%, SMN2 splice enh -12%, Rab9 prom act -2% and FLuc modulator -6%.
`CCC(C)NC(=O)c1ccc([N+](=O)[O-])c(Cl)c1` (configuration not stated) gave NPC1 promoter act 1%, ELG1 genotox -2%, SMN2 splice enh 3%, Rab9 prom act -2% and FLuc modulator -1%.
`Cc1ccc2c(c1)c(N=Nc1cccc(C(=O)O)c1)c(O)n2C` gave NPC1 promoter act 17%, ELG1 genotox 6%, Rab9 prom act -1% and FLuc modulator 15µM*.
Screening O=C(Nc1cccc(-c2cn3c(n2)SCC3)c1)c1ccc(Br)o1 returned NPC1 promoter act 0%, ELG1 genotox -1%, SMN2 splice enh 11%, Rab9 prom act 0% and FLuc modulator inconclusive.
COc1cccc(C(=O)OCC(=O)c2ccc(Br)s2)c1OC was read as NPC1 promoter act -3%, ELG1 genotox -3%, Rab9 prom act 16% and FLuc modulator 8.5µM*.
C=CCn1c(=O)/c(=C/c2ccc(F)cc2)s/c1=C(\C#N)c1nnc2n1CCCCC2 was read as NPC1 promoter act 1%, ELG1 genotox -5%, Rab9 prom act 2% and FLuc modulator 1%.
COc1ccc(N/N=C(\C#N)C(=N)SCc2ccccc2)cc1 was read as NPC1 promoter act -4%, ELG1 genotox -12%, SMN2 splice enh -5%, Rab9 prom act -8% and FLuc modulator 27µM*.
For O=C(NC(=S)NNC(=O)c1ccc(Cl)cc1Cl)c1cccnc1 the results were NPC1 promoter act 0%, ELG1 genotox -5%, SMN2 splice enh -10%, Rab9 prom act -9% and FLuc modulator inconclusive.
Screening O=C1N=C(N2CCCC2)S/C1=C\C=C\c1ccccc1 returned NPC1 promoter act 1.6µM*, ELG1 genotox 1.6µM*, Rab9 prom act 0.56µM* and FLuc modulator 0.85µM*.
`O=C(COc1ccc2ccccc2c1)Nc1nc2ccccc2[nH]1` gave NPC1 promoter act 2%, ELG1 genotox 14%, SMN2 splice enh -19%, Rab9 prom act 1% and FLuc modulator -3%.
`Cc1ccc(C(NC(=O)CN2C(=O)NC3(CCCC3)C2=O)c2ccccc2)cc1` (configuration not stated) gave NPC1 promoter act -1%, ELG1 genotox -3%, Rab9 prom act -2% and FLuc modulator 0%.
Screening CSc1nc(N)c(NC(=O)c2ccc(Br)o2)c(=O)[nH]1 returned NPC1 promoter act 0%, ELG1 genotox 0%, Rab9 prom act 0% and FLuc modulator 4%.
For CCOc1ccccc1NC(=O)Nc1ccc(Cl)cc1 the results were NPC1 promoter act inconclusive, ELG1 genotox 7%, SMN2 splice enh -21%, Rab9 prom act 12% and FLuc modulator 21µM*.
`Cc1cnc(C(=O)Nc2ccc3c(c2)CCC3)cn1` gave NPC1 promoter act inconclusive, ELG1 genotox inconclusive, SMN2 splice enh 11µM*, Rab9 prom act 0.5µM* and FLuc modulator 2.4µM*.
Screening Cc1ccc(-c2noc(CN3CCOCC3)n2)cc1 returned NPC1 promoter act 3.2µM*, ELG1 genotox inconclusive, SMN2 splice enh inconclusive, Rab9 prom act 2.8µM* and FLuc modulator 17µM*.
Screening Cc1ccc(Cn2cc(SCC(=O)Nc3nccs3)c3ccccc32)cc1 returned NPC1 promoter act inconclusive, ELG1 genotox inconclusive, SMN2 splice enh 2%, Rab9 prom act inconclusive and FLuc modulator inconclusive.
`CC(=O)N(C)/C=C1\Sc2ccccc2C1=O` gave NPC1 promoter act -3%, ELG1 genotox 5%, SMN2 splice enh -4%, Rab9 prom act -4% and FLuc modulator inconclusive.
`COc1ccc(NC(=O)Cc2nnc(SCC(=O)Nc3nccs3)n2C)cc1` gave NPC1 promoter act 7%, ELG1 genotox 2%, Rab9 prom act 4% and FLuc modulator 15µM*.
`COc1cc(C(=O)Nc2ccc3nc4n(c(=O)c3c2)CCCCC4)cc(OC)c1OC` gave NPC1 promoter act -2%, ELG1 genotox -5%, SMN2 splice enh 30%, Rab9 prom act 2% and FLuc modulator 13µM*.

Bioassay records from PubChem BioAssay.
